Among all 1,200 compounds or so, about 360 (30%) were called active. How the calls were made is not given here. A selection follows. Entries with a potency or affinity are not part of this list.
Test: bacterial growth inhibition, dose response, counter-screen, BacTiter-Glo luminescence, cherry-picked samples (AID 504843);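 further: growth measured after 8 h incubation at 30 °C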
Conditions: BacTiter-Glo ATP luminescence; series mostly up to 15 µM

Row | Compound | outcome
1 | COc1ccc(C(CNC(=O)c2cc(SC)ccc2Cl)N(C)C)cc1 (stereo not drawn) | inactive
2 | O=C(NC(=S)NNC(=O)c1ccccc1O)c1ccccc1 | inactive
3 | O=C(c1ccco1)N1CCN(C(=O)c2ccc(CS(=O)c3ccc(F)cc3)o2)CC1 (stereo not drawn) | inactive
4 | CCC(=NCCc1ccc(OC)c(OC)c1)C1=C(O)CC(C)(C)CC1=O | inactive
5 | COCCNC(=O)c1c[nH]c2ccc(S(=O)(=O)N3CCc4ccccc43)cc2c1=O | inactive
6 | COc1cc(OC)cc(C(=O)NC2CC(C)(C)NC(C)(C)C2)c1 | inactive
7 | CC(=O)c1cc(CN2CCCCC2)cc(OC(C)C)c1 | inactive
8 | CCc1cc2c(=O)n(C(C)C(=O)OC3CCCCC3)cnc2s1 (stereo not drawn) | inactive
9 | O=C(Nc1cc(N2CCOCC2)ncn1)c1ccccc1 | inactive
10 | COc1ccccc1N1C(=NC(=O)CCc2ccccc2)SC2CS(=O)(=O)CC21 (stereo not drawn) | inactive
11 | CCCn1c2c(c(=N)c3c1CCC3)CCCC2 | inactive
12 | CC(C)(C#N)NC(=O)C1CCCN1S(=O)(=O)c1ccc2ccccc2c1 (stereo not drawn) | inactive
13 | CC(=O)c1ccc(NC(=O)C2CCCN2S(=O)(=O)c2cccc3cccnc23)cc1 (stereo not drawn) | inactive
14 | Cc1ccc(S(=O)(=O)NC(C)(C)CSc2nnc(Nc3ccccc3)s2)cc1 | inactive
15 | O=C(CN1CCCCC1)Nc1cc(Cl)ccc1Cl | inactive
16 | Cc1ccc(NC(=O)CN2CCN(c3ccccn3)CC2)c(Cl)c1 | inactive
17 | CCC1Nc2ncnc(N3CCOCC3)c2N(Cc2ccc(Cl)cc2)C1=O (stereo not drawn) | inactive
18 | O=C(Nc1cccnc1Cl)c1noc2c1CCc1ccccc1-2 | inactive
19 | CC1=C(C#N)C(c2cn(-c3ccccc3)nc2-c2cccs2)C(C#N)=C(C)N1 | inactive
20 | CC(=O)Nc1cccc(-c2csc(Nc3cc(C)ccn3)n2)c1 | inactive
21 | O=C(O)c1ccc(NC2=C(N3CCOCC3)C(=O)c3ccccc3C2=O)cc1 | inactive
22 | COC(=O)COc1cccc(NC(=O)c2cccc(C)c2)c1 | inactive

Row | Compound | outcome
23 | Cc1cccc(OCC(O)Cn2c(=N)n(CCN3CCOCC3)c3ccccc32)c1 (stereo not drawn) | inactive
24 | CCCNC(=O)c1cc(C)no1 | inactive
25 | COc1ccc(/C(C)=N/NC(=O)CNC(=O)c2ccncc2)c(OC)c1 | inactive
26 | CCCCc1ccc(N=N/C(C(=O)Nc2ccc(NC(C)=O)cc2OC)=C(/C)O)cc1 | inactive
27 | Cc1ccc(C)c(S(=O)(=O)Nc2cc(SCC(=O)O)c(O)c3ccccc23)c1 | inactive
28 | CC1(C)c2ccccc2N2CC(=O)NC21/C=C/c1ccco1 (stereo not drawn) | inactive
29 | C=CCn1cccc(C(=O)Nc2ccc(OC)cc2)c1=O | inactive
30 | C=CCNC(=S)Nc1cccc2[nH]ncc12 | inactive
31 | COc1cccc(CN2CCN(C(=O)c3ccco3)CC2)c1 | inactive
32 | O=[N+]([O-])c1cccc(N(CC(O)CN2CCCCC2)S(=O)(=O)c2ccccc2)c1 (stereo not drawn) | inactive
33 | COc1ccc(S(=O)(=O)Nc2nc3c(s2)CCCC3)cc1 | inactive
34 | O=C(COC(=O)c1cccc(S(=O)(=O)N2CCc3ccccc32)c1)Nc1ncc(C(F)(F)F)cc1Cl | inactive
35 | CCC(CO)NC(=O)c1cccc(S(=O)(=O)N2c3ccccc3CC2C)c1 (stereo not drawn) | inactive
36 | Nc1ccc(S(=O)(=O)N2CCCc3ccccc32)cc1 | inactive
37 | C[C@H]1NC(=O)[C@@]2(C)[C@@H](c3ccccc3)[C@H]3COc4ccccc4[C@H]3N2C1=O | inactive
38 | CCNc1nc(SCCOc2ccc(C)cc2)nc(N(C)C)n1 | inactive
39 | CCC1SC(C)C/C(=N/NC(N)=O)C1C (stereo not drawn) | inactive
40 | CN(C)c1cccc(C(=O)N/N=C/c2ccccc2F)c1 | inactive
41 | CCOC(=O)c1ccc(NC(=O)c2cn(CCC#N)nc2-c2ccc3c(c2)OCCO3)cc1 | inactive
42 | O=C(NCc1cccnc1)c1cccc(-c2cc3ccccc3oc2=O)c1 | inactive
43 | Cc1cnc(C(=O)OCC(=O)Nc2sc3c(c2C#N)CCC3)cn1 | inactive
44 | CC1CCN(C(=O)c2ccc(S(=O)(=O)N3CCCC3)cc2)CC1 | inactive

Row | Compound | outcome
45 | CC(=O)Oc1ccc(C(=O)Nc2ccccc2C(=O)N2CCCCC2)cc1 | inactive
46 | CCOC(=O)C1CCN(C(=O)Nc2ccc(C)c(Cl)c2)CC1 | inactive
47 | Cc1ccccc1C(=O)N1CCN(c2ccc(NC(=S)NC(=O)c3cccs3)cc2)CC1 | inactive
48 | CCc1ccc2c(COC(=O)C3CC(=O)N(CCc4ccccc4)C3)cc(=O)oc2c1 (stereo not drawn) | inactive
49 | CN(C)c1nc(NCc2ccccc2)nc(SCC(N)=O)n1 | inactive
50 | CCn1c(SCC(=O)c2ccccc2)nnc1-c1cccnc1 | inactive
51 | COc1ccc(NC(=O)COCC(=O)Nc2ccc(C)cc2)cc1 | inactive
52 | CCOC(=O)C(C(=O)Nc1ccc(C)cc1)C1CCCCC1 (stereo not drawn) | inactive
53 | CC(C)(C)CC(=O)Nc1cccc(-c2cn3cccnc3n2)c1 | inactive
54 | Cc1ccc(OCCNS(=O)(=O)c2ccc(N3CCCC3=O)cc2)cc1C | inactive
55 | CCCCOc1ccc(NC(=O)c2cc(F)c(F)cc2Cl)cc1 | inactive
56 | CCc1ccc(NC(=O)Nc2cc(C(=O)NCC3CCCO3)ccc2N2CC3CC(C2)c2cccc(=O)n2C3)cc1 (stereo not drawn) | inactive
57 | COc1ccccc1OCCNC(=O)C1CCN(C(C)=O)CC1 | inactive
58 | CC(C)(C)OC(=O)NCCCCCNC(=O)c1[nH]cnc1C(=O)NC1CCN(C(=O)OC(C)(C)C)CC1 | inactive
59 | Cc1cc(C)cc(-n2c(C)cc(/C=C3\C(=N)N4N=C(CC(C)C)SC4=NC3=O)c2C)c1 | inactive
60 | O=C(NNc1ccnc2cc(Cl)ccc12)C1CCCCC1 | inactive
61 | COc1ccc(CCNC(=O)/C=C/c2ccco2)cc1OC | inactive
62 | Cc1ccc(CN(C(=O)c2sc3ccccc3c2Cl)C2CCS(=O)(=O)C2)cc1 (stereo not drawn) | inactive
63 | O=C(O)[C@H](CO)Nc1ncnc2sc3c(c12)CCC3 | inactive
64 | O=C(CCNS(=O)(=O)c1ccccc1C(F)(F)F)N1CCN(c2ccccc2O)CC1 | inactive
65 | CCN(CC)C(=O)CSc1nc2ccccc2o1 | inactive
66 | CCCCN(CC)CCNC(=S)Nc1ccc2nc(N3CCN(C)CC3)cc(C)c2c1 | inactive

Row | Compound | outcome
67 | O=C(Nc1ccc(C2=NCCN2)cc1)c1ccc(C(=O)Nc2ccc(C3=NCCN3)cc2)c([N+](=O)[O-])c1 | inactive
68 | CC(=O)Nc1ccc(Nc2nc(C)c([N+](=O)[O-])c(N(C)c3ccccc3)n2)cc1 | inactive
69 | CC1CN(C(=O)c2cc3cc([N+](=O)[O-])ccc3oc2=O)CC(C)O1 (stereo not drawn) | inactive
70 | O=C(CSC1=NCCS1)c1ccc(Cl)cc1 | inactive
71 | Cc1[nH]c2ccccc2c1Cc1nnc(SCC(N)=O)o1 | inactive
72 | COc1ccc(-c2cc(C)no2)cc1S(=O)(=O)NCCCN1CCCCCC1 | inactive
73 | CCNc1c(NS(=O)(=O)c2ccc(OC)cc2)c(=O)oc2ccccc12 | inactive
74 | COc1ccccc1N1CCN(c2nc(-c3ccccc3)cc(C(F)(F)F)n2)CC1 | inactive
75 | CCNc1nc(NCC)nc(OCCOC(C)=O)n1 | inactive
76 | Nc1cc(N)nc(SCc2ccc(Cl)cc2)n1 | inactive
77 | O=C(Nc1ccccc1F)c1ccc([N+](=O)[O-])s1 | inactive
78 | Cc1cccc(NC(=O)c2cc(S(=O)(=O)N3CCC4(CC3)OCCO4)ccc2F)c1 | inactive
79 | c1ccc2c(N3CCOCC3)nc(-c3ccncc3)nc2c1 | inactive
80 | CCNC(=O)NC(=O)C(C)OC(=O)C1CCN(S(=O)(=O)c2ccccc2F)CC1 (stereo not drawn) | inactive
81 | Cc1cc(C)c(S(=O)(=O)N2CCN(C(=O)CN3C(=O)NC4(CCCC4)C3=O)CC2)c(C)c1 | inactive
82 | Cc1ccc(C)c(SCC(=O)Nc2cccc(S(=O)(=O)NC3=NCCCCC3)c2)c1 | inactive
83 | Cc1ccc(CCNC(=O)CCS(=O)(=O)c2cc3c(cc2C)NC(=O)CO3)cc1 | inactive
84 | CN(Cc1ccccc1)c1ncnc2sccc12 | inactive
85 | Cc1cccc(NC(=O)[C@H](Cc2ccccc2)NC(=O)OCc2ccccc2)c1 | inactive
86 | CC(C)(C)CC(=O)Nc1ccc(Nc2ccccc2)cc1 | inactive
87 | CC(C)CN(C(=O)COC(=O)c1ccccc1NCc1ccco1)c1c(N)n(Cc2ccccc2)c(=O)[nH]c1=O | inactive
88 | CSc1ncccc1C(=O)OCC(=O)N(C)c1c(N)n(Cc2ccccc2)c(=O)[nH]c1=O | inactive

Row | Compound | outcome
89 | COC(=O)C[C@H]1c2cc(F)cc(F)c2S(=O)(=O)N1C1CCN(Cc2ccccc2)CC1 | inactive
90 | CCCCN(CC)CCNS(=O)(=O)c1ccc2c(c1)oc(=O)n2C | inactive
91 | O=C(Cn1c(=O)oc2cc(S(=O)(=O)N3CCc4ccccc43)ccc21)N1CCCCC1 | inactive
92 | CCOc1cc(/C=N/NC(=O)C(=O)NCc2cccnc2)ccc1O | inactive
93 | COc1ccccc1C(=O)Nc1ccc2c(c1)CN(Cc1cnc(C)s1)CC2 | inactive
94 | Cc1ccccc1NC(=S)N1CCN(Cc2ccc3c(c2)OCO3)CC1 | inactive
95 | Cc1ccc(C)c(NC(=O)CN(C)C(=O)c2cccc(S(=O)(=O)N(C)C)c2)c1 | inactive
96 | Cc1cccc(NC(=O)CNC(=O)CN2C(=O)NC3(CCc4ccccc43)C2=O)c1C (stereo not drawn) | inactive
97 | CC1CCN(c2ccc(C(=O)NCc3ccco3)cc2[N+](=O)[O-])CC1 | inactive
98 | CCN(CC)S(=O)(=O)c1cc(NC(=O)c2ccc(-n3cncn3)c([N+](=O)[O-])c2)ccc1C | inactive
99 | CC1(C)C2CCC1(C)C(NC(=O)/C=C/c1ccccc1)C2 (stereo not drawn) | inactive
100 | O=c1oc2ccccc2c(N2CCC(c3ccccc3)CC2)c1[N+](=O)[O-] | inactive
101 | Cc1ccccc1N/N=C/c1ccc(C#N)cc1 | inactive
102 | Cc1ccc(-c2nn(-c3ccccc3)cc2CC(=S)N2CCOCC2)cc1 | inactive
103 | O=C(CSc1nnc(-c2ccccc2)n1C1CCCCC1)N1CCCC1 | inactive
104 | Cc1cccc(-n2c(SCC(=O)NC3CCCC3)nnc2-c2ccoc2C)c1 | inactive
105 | Cc1ccc(C2CC(c3ccccc3)n3ncnc3N2)cc1 (stereo not drawn) | inactive
106 | CCn1c(C)cc(/C=C2/NC(=O)N(Cc3ccccc3F)C2=O)c1C | inactive
107 | CC(=O)Nc1cccc(Oc2nc(C(F)(F)F)nc3ccccc23)c1 | inactive
108 | COc1cccc(NC(=O)c2ccc3c(SCC(=O)O)c4c(nc3c2)CCCC4)c1 | inactive

Reference: PubChem BioAssay AID504843 (Broad Institute, 2011)
